High-throughput results deposited in PubChem by several laboratories.
An excerpt weighted towards active compounds, which were near 13% of everything screened.
CHOP inh – CHOP inhibition in unfolded protein response; CHO-K1 CHOP-promoter luciferase, tunicamycin-induced, 15-18 h; inhibition, % at 10 µM; 220,000 compounds, 3.8% hits; AID 2732;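 active = compounds that reduced the stress-induced luciferase reporter signal by more than about 70% of percent inhibition, limit read from the data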;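 also: 0% = tunicamycin plus vehicle and 100% = wells without tunicamycin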
L major viab – Leishmania major promastigote growth inhibition. Leishmania major promastigotes, resazurin fluorescence viability. inhibition, % at 10 µM. 200,000 compounds, 9% hits. AID 1063; in the data active = inhibition above about 50%;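 also: promastigotes grown with compound for 44 hours at 28 °C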
RAM network inh – yeast RAM network inhibition | inhibition, % at 50 µM | S. cerevisiae dse1pr::URA3 reporter, 5-FOA growth OD615, 2 d; analog-sensitive cbk1-as2 kinase mutant strain | AID 868 | 190,000 compounds, 1.8% hits;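 active = inhibition above a set limit, 3 SD over mean compound inhibition, cut at about 8.4% in these data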;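 also: 0% = DMSO-only wells with no growth and 100% = 10 µM 1-NA-PP1 full growth; inhibition rescues growth on 5-FOA so higher OD means more RAM inhibition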
WT yeast gro inh – growth inhibition of WT yeast, mitochondrial fusion screen | inhibition, % at 10 µM | mitochondrial fusion phenotypic screen, WT strain | 190,000 compounds, 2.1% hits; in the data active = inhibition above about 58%; tested in S. cerevisiae
Active calls of the source: *.

What do the screens show for `CCN(c1ccccc1)S(=O)(=O)c1ccc(OC)c(NC(=O)Cn2cnc3c2c(=O)n(C)c(=O)n3C)c1`?
CHOP inh: 4.3; L major viab: 61.5*; RAM network inh: 2.8; WT yeast gro inh: 2.7

How did COc1ccc(C2NC(=O)NC(c3ccccc3)=C2c2nc3ccccc3s2)cc1 (stereo unspecified) do in these assays?
CHOP inh: 63.6; L major viab: 37.4; RAM network inh: 8.7*; WT yeast gro inh: 26.8

What do the screens show for `CCOC(=O)C1CCN(Cc2cnc(NC(=O)OC)s2)CC1`?
CHOP inh: 31.5; L major viab: -0.7; RAM network inh: 2.0; WT yeast gro inh: 7.3

How did O=C(NCCC1=CCCCC1)Nc1ccc2nsnc2c1 do in these assays?
CHOP inh: 30.6; L major viab: 15.3; RAM network inh: 4.8; WT yeast gro inh: 13.5

Results for O=C(c1ccccc1)c1ccc(OCCO)cc1 ?
CHOP inh: -13.9; L major viab: -6.8; RAM network inh: 0.1; WT yeast gro inh: -15.6

What do the screens show for `CCC(=C(c1ccc(OC)cc1)c1ccc(OC)cc1)c1cn(CC(O)CN2CCN(C)CC2)c2ccccc12` (stereo unspecified)?
CHOP inh: -21.2; L major viab: 100.3*; RAM network inh: -0.3; WT yeast gro inh: 80.3*

Results for CC1=C(C(=O)OCc2ccccc2)C(/C=C/c2ccccc2)NC(=S)N1 (stereo unspecified) ?
CHOP inh: 50.1; L major viab: 37.7; RAM network inh: 4.0; WT yeast gro inh: 68.8*

What do the screens show for `COc1ccccc1C(CNC(=O)c1ccc(S(=O)(=O)NCc2ccco2)cc1)N(C)C` (stereo unspecified)?
CHOP inh: 4.6; L major viab: 51.0*; RAM network inh: 0.1; WT yeast gro inh: -10.3

How did CCCOc1ccc(NC(=O)CC2C(=O)N(Cc3ccccc3)C(=S)N2Cc2cccs2)cc1 (stereo unspecified) do in these assays?
CHOP inh: 47.0; L major viab: 64.9*; RAM network inh: 3.8; WT yeast gro inh: 41.1

Results for Cc1ccc(-n2c(SCC(=O)N3Cc4ccccc4CC3C(=O)O)nnc2-c2cccnc2)c(C)c1 (stereo unspecified) ?
CHOP inh: 20.5; L major viab: -8.5; RAM network inh: 2.4; WT yeast gro inh: -11.9

How did Cc1cccc(N=C2NN=C(c3c(C)[nH]c4ccccc34)CS2)c1 do in these assays?
CHOP inh: 72.5*; L major viab: 3.4; RAM network inh: 5.3; WT yeast gro inh: 5.6

Results for CCN1C(=O)N(C(C)=O)C2C1N(C(C)=O)C(=O)N2C(C)=O (stereo unspecified) ?
CHOP inh: 36.3; L major viab: -5.9; RAM network inh: 0.7; WT yeast gro inh: 8.4

Results for Cc1cc([N+](=O)[O-])nn1CCCC(=O)Nc1cc(Oc2ccc(F)cc2)cc([N+](=O)[O-])c1 ?
CHOP inh: 70.2*; L major viab: 5.2; RAM network inh: 8.9*; WT yeast gro inh: 27.4

What do the screens show for `CC1CC(C)CN(CCCNC(=O)Cn2ncn3cccc3c2=O)C1` (stereo unspecified)?
CHOP inh: -1.7; L major viab: -3.8; RAM network inh: 0.9; WT yeast gro inh: -4.0

How did CCOc1cc(Cl)c(S(=O)(=O)NCc2ccccn2)cc1Cl do in these assays?
CHOP inh: 31.8; L major viab: 98.8*; RAM network inh: -2.1; WT yeast gro inh: -7.3

What do the screens show for `CC1(C)CN(c2ccsc2C(=O)O)C1=O`?
CHOP inh: -5.9; L major viab: -6.7; RAM network inh: 3.6; WT yeast gro inh: -1.9

What do the screens show for `O=C(CN1CCCC(O)C1)N1c2ccccc2Sc2ccc(C(F)(F)F)cc21` (stereo unspecified)?
CHOP inh: 38.4; L major viab: 10.2; RAM network inh: 1.4; WT yeast gro inh: -3.2

How did OCCN1CCN(Cc2nc(-c3cccc(Cl)c3)no2)CC1 do in these assays?
CHOP inh: 3.0; L major viab: 8.7; RAM network inh: 1.7; WT yeast gro inh: 4.3

What do the screens show for `CSc1ccccc1NC(=O)CN(c1ccccc1Br)S(C)(=O)=O`?
CHOP inh: -0.4; L major viab: 46.7; RAM network inh: 0.5; WT yeast gro inh: -6.5

What do the screens show for `O=C(CSc1cn(Cc2cccc(F)c2)c2ccccc12)NCc1ccc(F)cc1`?
CHOP inh: 51.3; L major viab: -4.5; RAM network inh: 9.9*; WT yeast gro inh: -17.2

How did NS(=O)(=O)c1ccc(CCNCc2cc(Br)ccc2OCc2ccccc2)cc1 do in these assays?
CHOP inh: 39.9; L major viab: 55.3*; RAM network inh: 2.6; WT yeast gro inh: 1.4

Results for CN(/C(=N\S(=O)(=O)c1ccccc1)c1ccccc1)c1ccc(O)cc1 ?
CHOP inh: 24.4; L major viab: -5.8; RAM network inh: 0.9; WT yeast gro inh: -10.5

Results for CC1N(C)c2cc(NC(=O)c3ccco3)c(P(=O)(Nc3ccc([N+](=O)[O-])cc3)N3CCOCC3)cc2C1(C)C (stereo unspecified) ?
CHOP inh: 25.2; L major viab: 55.5*; RAM network inh: 1.2; WT yeast gro inh: 11.2

Results for COc1ccc(-n2ncc3c(N4CCCCC4)ncnc32)cc1 ?
CHOP inh: 89.1*; L major viab: 7.8; RAM network inh: 0.2; WT yeast gro inh: 20.9

Results for CCOC(=O)C1CCN(C(=O)c2cccnc2Oc2ccccc2)CC1 ?
CHOP inh: -1.3
